Assay results as given in ChEMBL document CHEMBL4513141, “CO-ADD screening of NIH (USA) - Clinical Collection” (2021).
Results with a measured potency or affinity are listed apart.

Columns and labels:
Staphylococcus aureus = conditions: Concentration 20 uM; ASSAY_TEST Inhibition of Bacterial Growth; detection method Absorption (OD600); MEDIA CAMHB; plate type 384well; NBS; CORNING #3640; time 18 hr
Escherichia coli = conditions: Concentration 20 uM; ASSAY_TEST Inhibition of Bacterial Growth; detection method Absorption (OD600); MEDIA CAMHB; plate type 384well; NBS; CORNING #3640; time 18 hr

SMILES	Inhibition (Staphylococcus aureus) [%]	Inhibition (Escherichia coli) [%]
Cl.O.OC[C@H]1O[C@@H](n2cnc3c(N[C@H]4CCC[C@@H]4O)ncnc32)[C@@H](O)C1O (stereo not given in full)	7.67	1.98
CC(=O)/N=c1/sc(S(N)(=O)=O)nn1C [METHAZOLAMIDE]	5.78	3.59
NC(CO)(CO)CO.O=C(c1ccccc1)c1ccc2n1CCC2C(=O)O (stereo not given) [KETOROLAC TROMETHAMINE]	4.45	-3.99
COc1cc2c(cc1OC)C(=O)C(CC1CCN(Cc3ccccc3)CC1)C2.Cl (stereo not given) [DONEPEZIL HYDROCHLORIDE]	12.57	-6.95
Cc1nc2ccccn2c(=O)c1CCN1CCC(C(=O)c2ccc(F)cc2)CC1 [PIRENPERONE]	1.36	7.4
Cc1[nH]c(=O)c(C#N)cc1-c1ccncc1 [MILRINONE]	14.68	-0.64
CC(Cc1ccc(O)c(O)c1)(NN)C(=O)O.O (stereo not given)	16.15	3.56
CS(=O)(=O)O.Cc1c(O)cccc1C(=O)N[C@@H](CSc1ccccc1)[C@H](O)CN1C[C@H]2CCCC[C@H]2C[C@H]1C(=O)NC(C)(C)C [NELFINAVIR MESYLATE]	8.63	1.35
CCN(CC)CC(=O)Nc1c(C)cccc1C [LIDOCAINE]	9.46	-3.44
CNCCCC12CCC(c3ccccc31)c1ccccc12.Cl [MAPROTILINE HYDROCHLORIDE]	15.07	6.19
CN(CCOc1ccc(CC2SC(=O)NC2=O)cc1)c1ccccn1.O=C(O)/C=C\C(=O)O (stereo not given) [ROSIGLITAZONE MALEATE]	5.02	0.27
COc1cc(/C=C/c2ccc(O)cc2)cc(OC)c1 [PTEROSTILBENE]	13.68	1.16
CC(C)(C)NCC(O)COc1cccc2c1CC(O)C(O)C2 (stereo not given) [NADOLOL]	16.27	3.67
CSc1nc2cc(Cl)c(Oc3cccc(Cl)c3Cl)cc2[nH]1 [TRICLABENDAZOLE]	7.06	-5.3
COC(=O)C1=C(C)NC(C)=C(C(=O)OC(C)C)C1c1cccc2nonc12 (stereo not given) [ISRADIPINE]	14.31	-0.09
N#Cc1ccc(C(c2ccc(C#N)cc2)n2cncn2)cc1 [LETROZOLE]	12.65	-0.32
CC(C)C[C@H](NC(=O)[C@@H](O)[C@H](N)Cc1ccccc1)C(=O)O [UBENIMEX]	8.9	-1.57
COc1cc(OC)c(C(=O)CCCN2CCCC2)c(OC)c1.Cl	14.97	2.85
CC12CC3CC(C)(C1)CC(N)(C3)C2.Cl [MEMANTINE HYDROCHLORIDE]	17.71	5.88
Br.CN(C)CCCC1(c2ccc(F)cc2)OCc2cc(C#N)ccc21 (stereo not given) [CITALOPRAM HYDROBROMIDE]	3.11	-2.5
CC(C[N+](C)(C)C)OC(N)=O.[Cl-] (stereo not given) [BETHANECHOL CHLORIDE]	5.38	-1.38
COc1ccc(-c2cc(=O)c3c(OC)c(OC)c(OC)c(OC)c3o2)cc1OC [NOBILETIN]	13.24	-1.7
C=C(CC)C(=O)c1ccc(OCC(=O)O)c(Cl)c1Cl [ETHACRYNIC ACID]	39.53	0.95
Cl.O=C(c1ccc(OCCN2CCCCC2)cc1)c1c(-c2ccc(O)cc2)sc2cc(O)ccc12 [RALOXIFENE HYDROCHLORIDE]	16.87	-1.03
CCC(C)(C)/N=C(\NC#N)Nc1cccnc1	1.37	-2.42
COc1cc(C(=O)NC2CCCNC2)cc(OC)c1OC (stereo not given) [TROXIPIDE]	21.18	2.83
CC(C)c1ccc2c(c1)c(SC(C)(C)C)c(CC(C)(C)C(=O)O)n2Cc1ccc(Cl)cc1	10.09	5.68
CN(C)CCOC(C)(c1ccccc1)c1ccccn1.O=C(O)CCC(=O)O (stereo not given) [DOXYLAMINE SUCCINATE]	2.51	3.89
COc1cc(C[C@@H](CO)[C@H](CO)Cc2ccc(O)c(OC)c2)ccc1O [(+)-SECOISOLARICIRESINOL]	14.2	-3.86
Cl.Cn1c(NCCN(CCO)CCCc2ccc([N+](=O)[O-])cc2)cc(=O)n(C)c1=O	-11.53	3.31
